Values joined by “and” are separate entries in the source; they are usually repeats but may differ in a detail not shown here. Identical values can stand only once. The panel holds about 83,000 compounds, 20% with a hit somewhere; the sample as a whole holds those more often.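 Treatment: one concentration, 48 hours, 96-well format. Scoring: percent growth, with anything below 10 considered active.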 Active and inactive are the calls of the source.
These compounds were tested on NCI-H226 lung (assay: NCI-60 one-dose screen, 48 h (100 = growth as untreated, 0 = no growth, -100 = all killed)). Settings: 10 µM unless noted.
With CN1CCN(CCCN2c3ccccc3Sc3ccc(Cl)cc32)CC1 the growth was 95.7% (inactive) and 95.1% (inactive).
In the case of Nc1ncc(-c2ccc3ncnc(N4CCc5ccc(Cl)cc54)c3c2)cc1C(F)(F)F, the growth is reported as 20.5% (inactive).
CC(C)(C)c1cc(NC(=O)Nc2ccc(-c3cn4c(n3)sc3cc(OCCN5CCOCC5)ccc34)cc2)no1 was tested, and the growth was 17.8% (inactive).
For CC1(Cc2ccccc2)CC2=C(C(=O)O1)C(c1ccccc1)NC(=O)N2 (centres undefined), the growth was 101% (inactive).
With COc1cc(C=O)ccc1Oc1ccc([N+](=O)[O-])cc1[N+](=O)[O-] the growth was 99.9% (inactive).

These compounds were tested on NCI-H322M lung in the same assay as above. Settings: 10 µM unless noted.
In the case of COc1ccc(C/C(C)=C(/c2ccc(OCCN3CCCC3)cc2)c2ccc(OC(=O)NCc3ccccc3)cc2)cc1, the growth is reported as 92% (inactive).
With CCN(CC)CCOc1ccc(/C(=C(\Cl)c2ccccc2)c2ccccc2)cc1 the growth was 74.8% (inactive).
With Cc1ccc(/C=C2\COc3ccc(O)c(O)c3C2=O)cc1 the growth was 31.3% (inactive).
In the case of COc1ccc2c(c1)oc1c(C)c3c(c(C)c12)C(=O)N(Nc1ccccc1)C3=O, the growth is reported as 95.5% (inactive).
For CCC(=C(c1ccc(OCCCN(C)C)cc1)c1ccc(OCCCN(C)C)cc1)c1ccc(Cl)cc1, the growth was -96.8% (active).
With CCOC(=O)c1c(-c2ccc(C)cc2)c(C#N)c(=O)n(-c2cccc(C(F)(F)F)c2)c1N the growth was 103% (inactive).
With S=c1nc(CS)[nH]c2ccccc12 the growth was 95.6% (inactive).
With O=C(N/N=C/c1ccc(O)cc1O)c1cccc(Nc2ccnc(C(F)(F)F)c2)c1 the growth was 22.7% (inactive).
In the case of CCN(CC)CCCN1C(=O)c2c(c(C)c3c(oc4cc(OC)ccc43)c2C)C1=O, the growth is reported as 94.2% (inactive).
With Cc1ccc(NC(=O)c2ccc(CN3CCN(C)CC3)cc2)cc1Nc1nccc(-c2cccnc2)n1 the growth was 104% (inactive).
COc1cc(/C=C2/C=C(c3ccc(C(C)(C)C)cc3)N(CCc3ccc(S(N)(=O)=O)cc3)C2=O)cc(OC)c1OC was tested, and the growth was 81.2% (inactive).
In the case of O=c1c(/C=C/c2ccco2)nnc2sc(Nc3ccc(Cl)cc3)nn12, the growth is reported as 83.8% (inactive).
Nc1[nH]nc(Nc2ccccc2)c1-c1nc2ccccc2s1 was tested, and the growth was 37.6% (inactive).
In the case of CCCCCCCCn1ccc2cc(NC(=O)CN3CCN(c4nc(C)cc(N5CCCCC5)n4)CC3)ccc21, the growth is reported as 101% (inactive).
In the case of CC/C(=C(/c1ccc(O)cc1)c1ccc(OCCN2CCCCCC2)cc1)c1ccc(Cl)cc1, the growth is reported as 84.1% (inactive).
For C=C(C)[C@@H]1CC[C@]2(C(=O)N3CCN(C)CC3)CC[C@]3(C)[C@H](CC[C@@H]4[C@@]5(C)CC(CCCNC(C)=O)(CCCNC(C)=O)[C@H](OC(C)=O)C(C)(C)[C@@H]5CC[C@]43C)[C@@H]12, the growth was 105% (inactive).
CCN(c1cc(-c2ccc(CN3CCC(/C=C/S(=O)(=O)c4ccccc4)CC3)cc2)cc(C(=O)NCc2c(C)cc(C)[nH]c2=O)c1C)C1CCOCC1 was tested, and the growth was 85.1% (inactive).
With Nc1nc(N)c2c(n1)NC(c1ccc(Cl)cc1)CC(c1cccc(Nc3ccncc3)c1)=N2 (centres undefined) the growth was 63.9% (inactive).
C=C(c1ccc(C(=O)O)cc1)c1cc2c(cc1C)C(C)(C)CCC2(C)C was tested, and the growth was 72% (inactive).
For O=C1OCC2=C1C(c1cccc([N+](=O)[O-])c1)c1cc3c(cc1N2CCO)CCC3 (centres undefined), the growth was 37.2% (inactive).
In the case of CCN(CC)/C([O-])=c1\cccc\c1=C1\N=C(c2ccccc2)N=C1[n+]1ccc(-c2ccccc2)cc1, the growth is reported as 100% (inactive).
Cc1nc(-n2[nH]c(=O)ccc2=O)sc1N=Nc1ccccc1 was tested, and the growth was 97.3% (inactive).
In the case of Cc1ccc(-c2nc3nc(-c4ccccc4)nc(N4CCCNCC4)c3o2)cc1, the growth is reported as -6.9% (active).
O=C([C@H]1C[C@H]1c1ccc(S(F)(F)(F)(F)F)cc1)N1CCN(c2cc(Cl)ccc2C(F)(F)F)CC1 was tested, and the growth was 90.1% (inactive).
In the case of OB(O)c1ccsc1-c1nc2ccc3[nH]ncc3c2c2c1CCCC2, the growth is reported as 49.9% (inactive).
In the case of CC[C@]12CN3CCc4c([nH]c5ccccc45)[C@@](C(=O)OC)(c4cc5c(cc4OC)N(C)[C@H]4[C@@](O)(C(=O)OC)[C@H](OC(C)=O)[C@]6(CC)C=CCN7CC[C@]54[C@@H]76)CC(C3)[C@H]1O2 (some centres undefined), the growth is reported as 41% (inactive).
With COC(=O)N/N=C/c1c[n+]([O-])c2ccccc2[n+]1[O-] the growth was 98.3% (inactive).
For Cn1ccnc1CN1CCSC(C(=O)Nc2ccccc2)C1 (centres undefined), the growth was 88.7% (inactive).
With CCNC(=O)Oc1ccc(/C(=C(/C)Cc2ccc(OC)cc2)c2ccc(OCCN(CC)CC)cc2)cc1 the growth was 76.9% (inactive).
